Bioassay records: PubChem BioAssay, National Center for Advancing Translational Sciences (NCATS)
SARS PLP yeast: qHTS of Yeast-based Assay for SARS-CoV PLP; S. cerevisiae expressing SARS-CoV PLpro, growth rescue; Potency, µM (series often up to 32.9 µM), for inactives: top-dose activity, positive = growth rescue, actives largely listed as activators; hit rate 0.19% among 330,000; calls by dose curve; further: potency means the concentration at half of the fitted maximal effect; 0% is about no effect; nearly all actives have a fitted effect of over 55% in size
AmpC no deterg: qHTS Inhibitors of AmpC Beta-Lactamase (assay without detergent); P00811; AmpC nitrocefin hydrolysis, absorbance 480 nm, 0.0001% Triton; Potency, µM (doses to about 57.1 µM), for inactives: top-dose activity change, negative = inhibition, hits mostly inhibitors; hit rate 0.52% among 330,000;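 further: potency means the concentration at half of the fitted maximal effect; plate controls were no compound for no effect and no enzyme for full effect; nearly all actives have a fitted effect of over 20% in size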
Target sequence (P00811 whole entry, looked up): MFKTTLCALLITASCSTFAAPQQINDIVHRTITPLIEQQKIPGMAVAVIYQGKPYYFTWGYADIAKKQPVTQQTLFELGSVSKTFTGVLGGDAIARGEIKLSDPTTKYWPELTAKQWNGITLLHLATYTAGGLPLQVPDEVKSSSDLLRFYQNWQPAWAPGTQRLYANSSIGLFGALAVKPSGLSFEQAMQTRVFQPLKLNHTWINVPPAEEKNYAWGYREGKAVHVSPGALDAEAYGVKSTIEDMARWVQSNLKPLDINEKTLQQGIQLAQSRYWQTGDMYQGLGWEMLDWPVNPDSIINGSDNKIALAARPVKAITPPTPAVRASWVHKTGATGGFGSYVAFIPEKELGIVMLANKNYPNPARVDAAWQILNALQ
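20 mM phosphate pH 7.0 + 0.01% (detergent screen) or 0.0001% Triton X-100; 5.3 nM AmpC reagent; cpd preinc 15 min RT; nitrocefin (800 uM stock) to start; A480 q20 s × 4 min; Activity was normalised to no-enzyme and no-compound control wells.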
CHX counter: Cycloheximide Counterscreen for Small Molecule Inhibitors of Shiga Toxin. cell reporter, cycloheximide protein synthesis inhibition counterscreen. max response, %. hit rate 12% among 300,000. AID 2314, 2010; in the data active means max response mostly above about 13%, no sharp cut-off; inactive means mostly below about 14%; further: read at 38.3 µM for the half of the compounds with a filed dose; 0% is about no effect
AMA1-RON2 inh: qHTS for Inhibitors of AMA1-RON; Towards Development of Antimalarial Drug Lead: Primary Screen. AID 720542, 2013. hit rate 0.2% among 360,000. Potency, µM (titrated, usually from 58.2 µM), without a hit: top-dose activity change, negative = inhibition, usual class: inhibitors. Plasmodium falciparum AMA1 (3D7) - RON2 peptide interaction. AlphaScreen AMA1-biotinylated RON2 peptide binding;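 further: potency means the concentration at half of the fitted maximal effect; 0% = vehicle wells and -100% = peptide control; nearly all actives have a fitted effect of over 45% in size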
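AMA1 (3D7) with his tag at 25 nM final met compounds first, then biotinylated RON2 peptide at 25 nM; detection used donor plus acceptor beads, 10 µg/mL apiece, read by AlphaScreen after 30 min at room temperature.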
Shiga toxin inh: A qHTS for Small Molecule Inhibitors of Shiga Toxin; Vero cells, Shiga toxin protein synthesis inhibition reporter; inhibition, % at 38.7 µM; AID 2315, 2010; hit rate 9.2% among 290,000; in the data active means inhibition mostly above about 28%, no sharp cut-off; inactive means mostly below about 43%; further: 0% is about no effect
AmpC inh detg: qHTS Inhibitors of AmpC Beta-Lactamase (assay with detergent). AID 485294, 2010. Potency, µM (titrated, usually from 114 µM), for the others: at the top dose activity change, negative = inhibition, most hits filed as inhibitors. AmpC hydrolysis of nitrocefin, absorbance 480 nm, 0.01% Triton. P00811. hit rate 0.041% among 370,000;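 further: potency means the concentration at half of the fitted maximal effect; 0% = no-compound wells and -100% = no-enzyme wells; nearly all actives have a fitted effect of over 25% in size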
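20 mM phosphate pH 7.0 + 0.01% (detergent screen) or 0.0001% Triton X-100; 5.3 nM AmpC reagent; cpd preinc 15 min RT; nitrocefin (800 uM stock) to start; A480 q20 s × 4 min; Activity was normalised to no-enzyme and no-compound control wells.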
An asterisk follows results filed as active; [ ] = dose if it differs, or a comment. Only a selection was taken, and hits are over-represented in it overall. Unless noted, the call rests on the fitted dose curve; in most records, active means well fitted curve in the direction sought with a large enough effect; inconclusive means small, poorly fitted or top-dose-only effect, or another doubt; inactive means no such curve, though single readings can be large; an effect the other way counts as inactive or inconclusive.

How did CCC1=Nc2cc(C(=O)NCc3ccccc3OC)ccc2Sc2ccc(Cl)cc21 do in these assays?
AmpC inh detg: 8%

What do the screens show for `COc1ccc(C(=O)CSc2n[nH]c(=O)n2Cc2ccco2)cc1`?
SARS PLP yeast: -1%; AmpC no deterg: 1%; CHX counter: 32*; AMA1-RON2 inh: -5%; Shiga toxin inh: 44*; AmpC inh detg: -2%

How did Cc1cccn2cc(CCNC(=O)c3cccs3)nc12 do in these assays?
SARS PLP yeast: 0%; AmpC no deterg: -3%; CHX counter: 18*; AMA1-RON2 inh: 1%; Shiga toxin inh: 33; AmpC inh detg: -7%

What do the screens show for `CCCC(=O)Nc1ccc(-c2nc3cc(C)c(C)cc3o2)cc1`?
SARS PLP yeast: -2%; AmpC no deterg: -2%; CHX counter: 35*; AMA1-RON2 inh: -1%; Shiga toxin inh: 119*; AmpC inh detg: -9%

What do the screens show for `COc1ccc(CNc2ccc3c(c2)CCC3)cc1Br`?
SARS PLP yeast: -1%; AmpC no deterg: -17%; CHX counter: 41*; AMA1-RON2 inh: -15%; Shiga toxin inh: 70*; AmpC inh detg: 2%

What do the screens show for `CCC1CCc2sc(C(=O)N(C)CC(=O)Nc3ccc(OC)cc3)cc2C1` (stereo not given)?
SARS PLP yeast: -7%; AmpC no deterg: 13%; AMA1-RON2 inh: -7%; AmpC inh detg: -12%

How did CC(C)(C)c1csc(NC(=O)c2ccccc2O)n1 do in these assays?
SARS PLP yeast: -23%; AmpC no deterg: -36%; CHX counter: 32*; AMA1-RON2 inh: -21%; Shiga toxin inh: 39*; AmpC inh detg: -6%

Results for Cc1ccc(C(=O)Nc2nnc(-c3ccc(C(C)(C)C)cc3)s2)cc1 ?
SARS PLP yeast: -13%; AmpC no deterg: -8%; CHX counter: 25; AMA1-RON2 inh: -4%; Shiga toxin inh: 36*; AmpC inh detg: -8%

Results for O=C1OC(c2ccccc2)/C(=C(/O)c2ccccc2)C1=O (stereo not given) ?
SARS PLP yeast: -27%; AmpC no deterg: -17%; CHX counter: 39*; AMA1-RON2 inh: 5%; Shiga toxin inh: 101*; AmpC inh detg: 1%

Results for S=c1[nH]ncn1/N=C/c1cccc(Oc2ccccc2)c1 ?
SARS PLP yeast: -35%; AmpC no deterg: -14%; CHX counter: 6; AMA1-RON2 inh: 0%; Shiga toxin inh: 12; AmpC inh detg: 2%

Results for CC1CCN(S(=O)(=O)c2ccc(NC(=O)CSc3nnnn3C)cc2)CC1 ?
SARS PLP yeast: 2%; AmpC no deterg: 0.16µM*; CHX counter: -4; AMA1-RON2 inh: -2%; Shiga toxin inh: 11; AmpC inh detg: -5%

How did COc1ccc(/C=N/Nc2ccccn2)c(OC)c1OC do in these assays?
SARS PLP yeast: -4%; AmpC no deterg: -42%; CHX counter: 40*; AMA1-RON2 inh: 6%; Shiga toxin inh: 74*; AmpC inh detg: 3%

How did COc1ccc(C(=O)/C(=C/N(C)C)S(=O)(=O)c2ccccc2)cc1 do in these assays?
SARS PLP yeast: 0%; AmpC no deterg: -43%; CHX counter: 27*; AMA1-RON2 inh: -3%; Shiga toxin inh: 61*; AmpC inh detg: 0%

Results for COc1ccc(CCNC(=O)C(C)SCc2ccccc2)cc1 (stereo not given) ?
SARS PLP yeast: 0%; AmpC no deterg: 9%[2.29 µM]; CHX counter: -2; AMA1-RON2 inh: 2%; Shiga toxin inh: -6; AmpC inh detg: -7%

What do the screens show for `COc1cc(/C=N/Nc2ccc(Cl)c(C(=O)O)c2)ccc1OC(=O)c1ccc(F)cc1`?
SARS PLP yeast: -1%; AmpC no deterg: -24%; CHX counter: 13; AMA1-RON2 inh: 2%; Shiga toxin inh: 23; AmpC inh detg: -6%

What do the screens show for `COc1ccccc1C(=O)NC(=O)Nc1cccc(Cl)c1`?
SARS PLP yeast: -3%; AmpC no deterg: -8%; CHX counter: 49*; AMA1-RON2 inh: 12%; Shiga toxin inh: 130*; AmpC inh detg: -5%

What do the screens show for `COCCn1c(C)cc(C(=O)COC(=O)c2ccc(NC(=O)CC#N)cc2)c1C`?
SARS PLP yeast: -8%; AmpC no deterg: 20%; CHX counter: 40*; AMA1-RON2 inh: 1%; Shiga toxin inh: 73*; AmpC inh detg: -7%

Results for CN(C)c1ccc(C(=O)c2ccccc2)cc1 ?
SARS PLP yeast: -12%; AmpC no deterg: -20%; CHX counter: 26*; AMA1-RON2 inh: 3%; Shiga toxin inh: 41; AmpC inh detg: 2%

How did CNc1ncc(C(=O)c2ccc(-c3ccccc3)cc2)s1 do in these assays?
SARS PLP yeast: -3%; AmpC no deterg: -19%; CHX counter: 45*; AMA1-RON2 inh: 11%; Shiga toxin inh: 64*; AmpC inh detg: -6%

Results for COc1ccc(C2CC(C(F)(F)F)n3nc(CO)c(Cl)c3N2)cc1OC (stereo not given) ?
SARS PLP yeast: 1%; AmpC no deterg: -5%; CHX counter: -4; AMA1-RON2 inh: inconclusive; Shiga toxin inh: -12; AmpC inh detg: -15%

What do the screens show for `CC(=O)c1oc2ccccc2c1N`?
SARS PLP yeast: 6%; AmpC no deterg: -14%; CHX counter: 0; AMA1-RON2 inh: -3%; Shiga toxin inh: -2; AmpC inh detg: -8%

Results for CCOC(=O)CCN ?
SARS PLP yeast: 3%; AmpC no deterg: -25%; AMA1-RON2 inh: -2%; AmpC inh detg: -7%

How did O=C(Cc1csc(-c2ccccc2)n1)NCc1cccs1 do in these assays?
SARS PLP yeast: -6%; AmpC no deterg: -11%; CHX counter: 24*; AMA1-RON2 inh: 7%; Shiga toxin inh: 37*; AmpC inh detg: -14%

How did COC(=O)CCC(=O)OC1(C)C(=O)C2=CN(CCCOC(C)C)C(c3ccc(OC)cc3)=CC2=C(Br)C1=O (stereo not given) do in these assays?
SARS PLP yeast: 2%; AmpC no deterg: 161%; CHX counter: -3; AMA1-RON2 inh: -17%; Shiga toxin inh: -13; AmpC inh detg: -5%

What do the screens show for `COc1cc(/C=N\NC(=O)c2ccc(C)nc2)ccc1OC(=O)c1cccc(F)c1`?
SARS PLP yeast: -2%; AmpC no deterg: -3%; CHX counter: -3; AMA1-RON2 inh: -9%; Shiga toxin inh: -2; AmpC inh detg: inconclusive

How did Cc1cc(C)c(C#N)c(SCC(=O)Nc2ccccc2C(N)=O)n1 do in these assays?
SARS PLP yeast: -4%; AmpC no deterg: -22%; CHX counter: 23*; AMA1-RON2 inh: 22%; Shiga toxin inh: 51*; AmpC inh detg: inconclusive

How did Cc1ccc(-c2cn3c(n2)SCC3)cc1 do in these assays?
SARS PLP yeast: -4%; AmpC no deterg: -22%; CHX counter: 43*; AMA1-RON2 inh: -6%; Shiga toxin inh: 141*; AmpC inh detg: -1%
